# In PubChem BioAssay AID624331 (National Center for Advancing Translational Sciences (NCATS), 2012):
# Results filed as inconclusive are left out. A call without a number means that no potency is given here. Calls of active or inactive are those of the source. The call rests on the fitted dose curve; in most records, active means well fitted activation curve with a large enough effect; inconclusive means small, poorly fitted or top-dose-only effect; inactive means no such curve, though single readings can be large or run the other way.
# Test: qHTS assay for re-activators of p53 using a Luc reporter: Hit Validation with no p53 Expressed
# Conditions: p53-null cells, luciferase reporter counter-screen; series mostly up to 46.1 µM
# How it was run: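 Without p53 expression, cells (1000/well, Opti-MEM + 10% FBS) were exposed 24 h at 37 deg C to compounds in a 1:5 series from 10 mM stock (top 46.1 µM in well). Luminescent signal read 10 min after Amplite addition; actives flag unspecific activation.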
# Potency means the concentration at half of the fitted maximal effect.
row,SMILES,Potency
1,CC(/C=N/Nc1nc2ccccc2[nH]1)=C\c1ccccc1,0.116 µM (active)
2,Cc1ccc(C(=O)OC(C)C(=O)Nc2ccc3c(c2)OCO3)c(O)c1 (stereo not given),inactive
3,Cc1ccc(C)c(N2CCN(C(=O)CCc3nc(-c4ccccc4C(F)(F)F)no3)CC2)c1,inactive
4,CC(=O)Oc1ccc(Cl)cc1/C=C/c1ccc2ccccc2n1,23.1 µM (active)
5,O=C(Cc1ccccc1)NCc1ccc(F)cc1,inactive
6,O=C(CCCN1C(=O)/C(=C/c2ccco2)SC1=S)Nc1ccccc1,inactive
7,C#CC(C)(CC)NC(=O)Cn1nnc(-c2ccc(S(C)(=O)=O)cc2)n1 (stereo not given),inactive
8,Cc1cccnc1NC(=O)/C=C/c1ccc2c(c1)OCO2,inactive
9,O=C(NNC(=O)C1CCCO1)c1ccccc1Cl (stereo not given),inactive
10,CN(C)c1ccc(/C=N/N=C/c2ccccc2O)cc1,inactive
11,CCc1ccc(C(=O)Nc2nc3ccccc3[nH]2)cc1,inactive
12,Cc1ccc(-c2noc(CN3CCC(C(N)=O)CC3)n2)cc1,inactive
13,O=C(NNC(=O)c1cc(-c2ccccc2)nn1-c1ccccc1)c1ccccc1,inactive
14,Cc1ccc(-c2nc(-c3cccnc3)no2)c(C)c1,inactive
15,COc1ccc(C(C#N)N2N=C(c3ccccc3)CC2c2ccccc2)cc1OC (stereo not given),inactive
16,CC(=O)Nc1ccc(Nc2cc(C)nc3c(-c4ccccc4)cnn23)cc1,inactive
17,O=S(=O)(N/N=C/c1ccccc1OCc1ccc(Cl)cc1)c1ccccc1,inactive
18,O=C(Oc1ccccc1/C=C\C(=O)c1cc2ccccc2o1)c1cccc(F)c1,inactive
19,CC(C)(C)c1nnc(SCC(=O)c2ccccc2)n(N)c1=O,inactive
20,O=C(N/N=C1\CCc2ccccc21)c1ccccc1O,inactive

row,SMILES,Potency
1,Cc1cccc(C)c1NC(=O)CC(NCc1ccco1)C(=O)O (stereo not given),inactive
2,COCC(=O)Nc1nnc(COc2ccccc2)s1,inactive
3,C#CCOc1ccc(/C=C2\SC(=S)N(Cc3cccnc3)C2=O)cc1,inactive
4,O=c1oc2ccccc2nc1/C=C(O)/C=C/c1ccc(F)cc1,inactive
5,CC(C)(C)Nc1ncnc2c1cnn2-c1ccccc1,inactive
6,Cc1ccc(C(=O)NC(=C(Cl)Cl)S(=O)(=O)c2ccccc2)cc1,inactive
7,Cc1csc(SCC(=O)Nc2ccc(C)c(F)c2)n1,inactive
8,CCCSc1ccc2nc(-c3ccccc3)cn2c1,inactive
9,Cn1c(=N)n(CC(=O)c2ccc(Cl)c(Cl)c2)c2ccccc21,inactive
10,N#C/C(=C\c1ccc(OCc2ccc(Br)cc2)cc1)C(=O)Nc1cccc(C(=O)O)c1,inactive
11,CCOc1ccc(C(O)Cc2nc3ccccc3n2C)cc1 (stereo not given),inactive
12,CN(C)/C=N/c1cnc(C(=O)c2ccc(Cl)cc2)n1C,inactive
13,Cc1nc(NCCc2ccccc2)c2nnn(Cc3ccccc3Cl)c2n1,inactive
14,Cc1ccc(NC(=O)COc2ccc3c(c2)OCO3)c(Cl)c1,inactive
15,O=C(Nc1ccc(-c2nc3cc(Cl)ccc3c(=O)o2)cc1)c1ccco1,inactive
16,Cn1c(Cc2cccs2)nnc1SCc1nc2ccccc2[nH]1,inactive
17,CCc1nnc(NC(=O)CCC(=O)Nc2ccccc2)s1,inactive
18,Cc1ccc(C(=O)Nc2ccn(C)n2)cc1,inactive
19,CC(C)CCn1cnc2c(cnn2-c2ccc(F)cc2)c1=O,inactive
20,Nc1nonc1-n1nnc(C(=O)N/N=C/c2ccc(OCc3cccc(Cl)c3)cc2)c1CN1CCCCC1,inactive
